The source of these data is ChEMBL document CHEMBL1961873, “Compounds: GSK PKIS; Assays: Nanosyn kinase panel” (2012).

Test [1] concerns the target T1, Serine/threonine-protein kinase Nek9 (Homo sapiens) (UniProt Q8TD19).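 Also: each value is a mean percent inhibition of NEK9.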
T1 sequence (whole entry): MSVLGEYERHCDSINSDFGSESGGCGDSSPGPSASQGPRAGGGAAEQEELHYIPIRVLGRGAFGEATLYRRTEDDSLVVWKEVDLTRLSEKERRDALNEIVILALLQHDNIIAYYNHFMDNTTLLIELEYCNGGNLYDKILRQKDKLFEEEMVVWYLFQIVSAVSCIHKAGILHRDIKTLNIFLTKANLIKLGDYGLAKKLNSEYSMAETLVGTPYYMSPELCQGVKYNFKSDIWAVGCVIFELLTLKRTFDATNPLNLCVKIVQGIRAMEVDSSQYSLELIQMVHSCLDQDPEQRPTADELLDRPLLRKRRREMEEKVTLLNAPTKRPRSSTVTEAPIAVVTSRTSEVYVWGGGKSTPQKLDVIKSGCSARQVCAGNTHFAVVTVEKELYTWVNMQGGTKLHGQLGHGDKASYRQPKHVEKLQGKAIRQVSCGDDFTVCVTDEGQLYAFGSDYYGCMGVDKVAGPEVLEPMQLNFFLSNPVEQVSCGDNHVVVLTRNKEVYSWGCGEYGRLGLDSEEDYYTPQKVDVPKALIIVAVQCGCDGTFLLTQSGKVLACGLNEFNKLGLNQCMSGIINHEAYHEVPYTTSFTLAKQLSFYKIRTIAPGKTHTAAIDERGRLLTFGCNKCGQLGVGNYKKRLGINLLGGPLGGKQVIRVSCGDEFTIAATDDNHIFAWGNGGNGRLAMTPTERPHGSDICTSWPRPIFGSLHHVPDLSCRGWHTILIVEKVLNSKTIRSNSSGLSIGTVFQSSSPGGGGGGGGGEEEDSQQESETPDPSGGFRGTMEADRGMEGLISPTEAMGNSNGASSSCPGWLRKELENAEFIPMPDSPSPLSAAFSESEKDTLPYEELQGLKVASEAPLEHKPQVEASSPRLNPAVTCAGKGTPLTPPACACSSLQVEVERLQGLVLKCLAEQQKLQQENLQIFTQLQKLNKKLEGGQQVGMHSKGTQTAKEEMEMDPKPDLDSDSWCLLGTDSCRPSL
The settings on record: at 1 µM.

Test [2] has as its target Serine/threonine-protein kinase PLK1 (Homo sapiens) (UniProt P53350). The settings on record: at 0.1 µM.
Test [3] shares this target. Particulars: at 1 µM.
For test [4], the target named is T2, Dual specificity protein kinase TTK (Homo sapiens) (UniProt P33981).
T2 sequence (whole entry): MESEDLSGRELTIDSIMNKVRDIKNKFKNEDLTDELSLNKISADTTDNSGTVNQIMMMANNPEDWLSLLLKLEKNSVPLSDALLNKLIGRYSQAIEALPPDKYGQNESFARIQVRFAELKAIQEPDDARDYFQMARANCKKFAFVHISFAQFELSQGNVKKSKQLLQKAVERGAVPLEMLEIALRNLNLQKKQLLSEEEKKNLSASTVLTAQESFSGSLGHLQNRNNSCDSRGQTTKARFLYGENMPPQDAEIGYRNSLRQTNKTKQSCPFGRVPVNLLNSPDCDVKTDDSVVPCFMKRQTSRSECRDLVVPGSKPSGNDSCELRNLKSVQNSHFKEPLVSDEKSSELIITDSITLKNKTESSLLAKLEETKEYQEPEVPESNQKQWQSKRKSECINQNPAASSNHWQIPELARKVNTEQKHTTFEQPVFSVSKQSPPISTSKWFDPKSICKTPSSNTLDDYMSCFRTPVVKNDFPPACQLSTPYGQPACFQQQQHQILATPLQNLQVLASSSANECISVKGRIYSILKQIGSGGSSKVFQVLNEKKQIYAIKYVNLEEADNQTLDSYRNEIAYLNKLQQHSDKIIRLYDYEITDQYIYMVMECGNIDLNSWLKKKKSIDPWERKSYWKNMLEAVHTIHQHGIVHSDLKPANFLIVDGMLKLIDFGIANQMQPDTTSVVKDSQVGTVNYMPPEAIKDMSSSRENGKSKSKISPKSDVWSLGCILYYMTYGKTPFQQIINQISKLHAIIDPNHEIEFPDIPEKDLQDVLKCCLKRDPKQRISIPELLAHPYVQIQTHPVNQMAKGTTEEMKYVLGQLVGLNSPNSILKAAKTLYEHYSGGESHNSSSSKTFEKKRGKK
Particulars: at 0.1 µM.

The subject of test [5] is T3, Receptor-type tyrosine-protein kinase FLT3 (Homo sapiens), P36888 [D835Y].
T3 sequence (whole entry): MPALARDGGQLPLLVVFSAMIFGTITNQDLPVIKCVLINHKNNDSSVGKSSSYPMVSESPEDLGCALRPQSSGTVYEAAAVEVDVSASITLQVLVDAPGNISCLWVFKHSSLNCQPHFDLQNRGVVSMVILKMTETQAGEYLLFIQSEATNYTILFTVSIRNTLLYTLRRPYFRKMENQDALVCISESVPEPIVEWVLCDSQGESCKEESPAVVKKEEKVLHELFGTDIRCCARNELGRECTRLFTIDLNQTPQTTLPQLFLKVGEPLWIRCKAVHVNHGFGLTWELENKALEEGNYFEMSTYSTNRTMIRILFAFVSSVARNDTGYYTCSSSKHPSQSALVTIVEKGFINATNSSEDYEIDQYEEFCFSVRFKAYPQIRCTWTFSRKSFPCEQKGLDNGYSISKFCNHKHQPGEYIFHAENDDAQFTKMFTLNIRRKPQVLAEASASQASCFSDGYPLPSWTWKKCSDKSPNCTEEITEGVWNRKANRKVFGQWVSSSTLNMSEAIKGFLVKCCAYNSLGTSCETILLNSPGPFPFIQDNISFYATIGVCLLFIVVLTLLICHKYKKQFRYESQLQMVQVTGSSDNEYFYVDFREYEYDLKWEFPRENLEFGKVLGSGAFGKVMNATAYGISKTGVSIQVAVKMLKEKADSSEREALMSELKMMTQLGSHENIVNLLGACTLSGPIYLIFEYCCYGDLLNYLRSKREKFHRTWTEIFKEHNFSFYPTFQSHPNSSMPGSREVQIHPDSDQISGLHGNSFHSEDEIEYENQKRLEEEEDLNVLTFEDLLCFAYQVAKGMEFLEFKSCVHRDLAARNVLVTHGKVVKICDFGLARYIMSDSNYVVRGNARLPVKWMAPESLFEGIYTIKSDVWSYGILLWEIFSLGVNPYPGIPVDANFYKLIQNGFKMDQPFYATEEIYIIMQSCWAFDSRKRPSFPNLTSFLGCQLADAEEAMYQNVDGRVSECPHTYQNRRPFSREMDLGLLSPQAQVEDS
Particulars: at 1 µM.

For test [6], the target named is Vascular endothelial growth factor receptor 3 (Homo sapiens) (UniProt P35916). The settings on record: at 0.1 µM.
Sequence of Vascular endothelial growth factor receptor 3 (Homo sapiens) (P35916 whole entry): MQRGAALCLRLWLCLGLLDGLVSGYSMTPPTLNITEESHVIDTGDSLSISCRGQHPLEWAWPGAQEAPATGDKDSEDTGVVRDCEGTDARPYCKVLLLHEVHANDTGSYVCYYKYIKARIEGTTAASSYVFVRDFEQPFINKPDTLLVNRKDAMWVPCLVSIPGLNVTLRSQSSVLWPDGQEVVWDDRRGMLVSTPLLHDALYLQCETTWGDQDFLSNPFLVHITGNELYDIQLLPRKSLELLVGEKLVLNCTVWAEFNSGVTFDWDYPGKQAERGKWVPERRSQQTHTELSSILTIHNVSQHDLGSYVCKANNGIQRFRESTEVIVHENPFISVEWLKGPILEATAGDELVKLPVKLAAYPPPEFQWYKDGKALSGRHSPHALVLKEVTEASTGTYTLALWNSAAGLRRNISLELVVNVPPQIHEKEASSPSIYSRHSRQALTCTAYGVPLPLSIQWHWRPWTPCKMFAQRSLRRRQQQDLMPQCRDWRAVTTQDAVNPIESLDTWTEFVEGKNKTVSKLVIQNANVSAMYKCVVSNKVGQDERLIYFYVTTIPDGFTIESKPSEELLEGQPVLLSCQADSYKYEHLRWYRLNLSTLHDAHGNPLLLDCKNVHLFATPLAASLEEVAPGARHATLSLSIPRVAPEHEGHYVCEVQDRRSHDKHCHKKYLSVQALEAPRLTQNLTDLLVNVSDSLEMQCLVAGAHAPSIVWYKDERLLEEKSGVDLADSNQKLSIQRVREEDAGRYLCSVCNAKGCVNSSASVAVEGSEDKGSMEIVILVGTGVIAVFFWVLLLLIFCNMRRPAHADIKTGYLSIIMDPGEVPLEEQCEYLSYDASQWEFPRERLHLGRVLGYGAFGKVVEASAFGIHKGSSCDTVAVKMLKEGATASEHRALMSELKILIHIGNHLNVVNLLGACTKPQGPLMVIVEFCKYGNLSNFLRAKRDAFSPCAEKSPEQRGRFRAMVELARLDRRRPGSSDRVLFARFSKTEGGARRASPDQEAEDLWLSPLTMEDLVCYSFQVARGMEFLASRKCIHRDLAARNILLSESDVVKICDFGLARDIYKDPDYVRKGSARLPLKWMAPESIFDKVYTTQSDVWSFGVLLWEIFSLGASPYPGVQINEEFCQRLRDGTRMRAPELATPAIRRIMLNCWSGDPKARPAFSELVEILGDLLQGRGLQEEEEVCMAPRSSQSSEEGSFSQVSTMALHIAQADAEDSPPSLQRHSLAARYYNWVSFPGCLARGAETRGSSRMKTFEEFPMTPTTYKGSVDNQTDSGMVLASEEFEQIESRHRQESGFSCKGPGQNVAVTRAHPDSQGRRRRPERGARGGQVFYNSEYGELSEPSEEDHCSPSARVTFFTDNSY
For test [7] the target is unchanged. Particulars: at 1 µM.
In test [8] the target is Macrophage colony-stimulating factor 1 receptor (Homo sapiens) (UniProt P07333). The settings on record: at 0.1 µM.
Sequence of Macrophage colony-stimulating factor 1 receptor (Homo sapiens) (P07333 whole entry): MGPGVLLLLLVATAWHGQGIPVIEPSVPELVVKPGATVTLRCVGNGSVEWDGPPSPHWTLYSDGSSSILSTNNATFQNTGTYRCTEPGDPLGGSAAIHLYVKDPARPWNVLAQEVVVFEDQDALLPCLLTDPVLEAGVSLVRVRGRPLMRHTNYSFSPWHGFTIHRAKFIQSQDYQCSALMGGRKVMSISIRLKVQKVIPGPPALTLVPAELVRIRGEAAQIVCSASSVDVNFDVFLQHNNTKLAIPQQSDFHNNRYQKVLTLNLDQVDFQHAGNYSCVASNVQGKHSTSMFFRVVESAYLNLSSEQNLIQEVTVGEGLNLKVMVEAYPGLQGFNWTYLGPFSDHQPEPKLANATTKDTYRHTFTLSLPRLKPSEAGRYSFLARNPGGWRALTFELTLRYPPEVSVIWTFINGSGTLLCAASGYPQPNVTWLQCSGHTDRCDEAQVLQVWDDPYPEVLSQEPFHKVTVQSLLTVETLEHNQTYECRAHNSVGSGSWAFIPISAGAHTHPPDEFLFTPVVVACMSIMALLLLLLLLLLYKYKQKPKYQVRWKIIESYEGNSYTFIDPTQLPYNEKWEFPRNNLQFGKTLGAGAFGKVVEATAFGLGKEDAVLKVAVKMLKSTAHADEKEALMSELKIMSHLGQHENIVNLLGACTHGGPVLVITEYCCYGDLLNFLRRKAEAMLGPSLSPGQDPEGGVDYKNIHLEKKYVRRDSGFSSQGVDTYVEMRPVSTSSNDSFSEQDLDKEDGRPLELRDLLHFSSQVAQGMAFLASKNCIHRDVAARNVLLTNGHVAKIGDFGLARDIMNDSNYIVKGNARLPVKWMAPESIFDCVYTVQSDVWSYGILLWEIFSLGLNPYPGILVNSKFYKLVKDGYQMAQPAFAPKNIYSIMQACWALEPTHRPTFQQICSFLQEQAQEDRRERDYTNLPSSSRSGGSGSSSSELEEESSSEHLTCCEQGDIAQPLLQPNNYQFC
Test [9] shares this target. Particulars: at 1 µM.
Test [10] concerns the target Tyrosine-protein kinase Fyn (Homo sapiens) (UniProt P06241). The settings on record: at 0.1 µM.
For test [11] the target is unchanged. Particulars: at 1 µM.
Test [12] has as its target Tyrosine-protein kinase HCK (Homo sapiens) (UniProt P08631). Particulars: at 0.1 µM.
Test [13] has the same target. Particulars: at 1 µM.
Test [14] addresses Insulin-like growth factor 1 receptor (Homo sapiens) (UniProt P08069). The settings on record: at 0.1 µM.
Test [15] has the same target. The settings on record: at 1 µM.
Test [16] concerns the target Insulin receptor (Homo sapiens) (UniProt P06213). The settings on record: at 0.1 µM.
Test [17] shares this target. The settings on record: at 1 µM.
In test [18] the target is Insulin receptor-related protein (Homo sapiens) (UniProt P14616). The settings on record: at 0.1 µM.
The target is the same in test [19]. Particulars: at 1 µM.
Test [20] concerns the target T4, Tyrosine-protein kinase ITK/TSK (Homo sapiens) (UniProt Q08881).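 Also: mean percent inhibition of ITK from the GSK PKIS screen.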
T4 sequence (whole entry): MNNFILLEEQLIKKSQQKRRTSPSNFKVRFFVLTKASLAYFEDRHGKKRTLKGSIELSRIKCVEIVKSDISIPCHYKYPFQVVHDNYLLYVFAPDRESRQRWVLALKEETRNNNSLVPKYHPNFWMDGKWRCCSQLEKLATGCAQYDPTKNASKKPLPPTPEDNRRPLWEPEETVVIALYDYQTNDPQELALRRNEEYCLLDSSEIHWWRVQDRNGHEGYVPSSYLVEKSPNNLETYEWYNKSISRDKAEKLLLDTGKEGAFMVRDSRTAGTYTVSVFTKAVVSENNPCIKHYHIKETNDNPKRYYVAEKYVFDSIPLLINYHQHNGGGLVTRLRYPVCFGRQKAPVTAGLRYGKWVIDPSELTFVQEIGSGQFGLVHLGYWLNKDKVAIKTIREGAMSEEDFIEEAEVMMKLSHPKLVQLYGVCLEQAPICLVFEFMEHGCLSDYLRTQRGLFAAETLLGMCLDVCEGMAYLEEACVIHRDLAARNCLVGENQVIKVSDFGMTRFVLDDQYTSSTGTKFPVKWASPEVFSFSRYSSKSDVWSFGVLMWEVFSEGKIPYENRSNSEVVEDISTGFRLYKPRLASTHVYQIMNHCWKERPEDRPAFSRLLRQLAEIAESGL
Particulars: at 0.1 µM.

Sequence of Tyrosine-protein kinase Fyn (Homo sapiens) (P06241 2-537 limits assumed): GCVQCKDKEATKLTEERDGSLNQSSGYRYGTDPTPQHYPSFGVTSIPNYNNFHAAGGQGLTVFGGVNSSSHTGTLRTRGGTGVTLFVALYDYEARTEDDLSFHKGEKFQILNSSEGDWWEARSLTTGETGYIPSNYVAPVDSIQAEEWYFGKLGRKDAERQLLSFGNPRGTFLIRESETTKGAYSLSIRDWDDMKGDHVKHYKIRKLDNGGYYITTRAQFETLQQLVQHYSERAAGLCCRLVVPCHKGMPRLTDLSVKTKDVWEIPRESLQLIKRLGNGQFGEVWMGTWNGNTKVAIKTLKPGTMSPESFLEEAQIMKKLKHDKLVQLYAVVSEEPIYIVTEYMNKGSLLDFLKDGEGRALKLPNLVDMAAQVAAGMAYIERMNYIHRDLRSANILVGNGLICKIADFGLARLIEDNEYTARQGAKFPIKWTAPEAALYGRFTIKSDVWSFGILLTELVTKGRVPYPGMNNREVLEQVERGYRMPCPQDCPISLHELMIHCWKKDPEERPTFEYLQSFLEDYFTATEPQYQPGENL
Sequence of Insulin-like growth factor 1 receptor (Homo sapiens) (P08069 31-736 limits assumed): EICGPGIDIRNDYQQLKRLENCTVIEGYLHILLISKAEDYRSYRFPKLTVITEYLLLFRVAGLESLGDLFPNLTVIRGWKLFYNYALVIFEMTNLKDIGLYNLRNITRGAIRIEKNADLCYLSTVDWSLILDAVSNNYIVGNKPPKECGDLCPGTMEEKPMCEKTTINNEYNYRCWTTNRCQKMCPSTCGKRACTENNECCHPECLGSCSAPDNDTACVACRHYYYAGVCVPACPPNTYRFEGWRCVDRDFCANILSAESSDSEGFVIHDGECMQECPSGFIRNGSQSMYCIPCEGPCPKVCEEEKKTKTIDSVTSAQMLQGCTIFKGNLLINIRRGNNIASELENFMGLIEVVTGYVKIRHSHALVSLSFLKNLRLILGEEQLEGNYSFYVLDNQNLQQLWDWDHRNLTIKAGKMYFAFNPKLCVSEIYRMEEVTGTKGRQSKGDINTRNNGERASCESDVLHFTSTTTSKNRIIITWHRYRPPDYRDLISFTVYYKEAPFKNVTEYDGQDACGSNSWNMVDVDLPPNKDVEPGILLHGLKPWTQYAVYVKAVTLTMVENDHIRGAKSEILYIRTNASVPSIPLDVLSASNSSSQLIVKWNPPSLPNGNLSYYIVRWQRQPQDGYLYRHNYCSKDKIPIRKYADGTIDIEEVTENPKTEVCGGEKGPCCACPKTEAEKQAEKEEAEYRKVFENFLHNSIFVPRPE
Sequence of Insulin-like growth factor 1 receptor (Homo sapiens) (P08069 741-1367 limits assumed): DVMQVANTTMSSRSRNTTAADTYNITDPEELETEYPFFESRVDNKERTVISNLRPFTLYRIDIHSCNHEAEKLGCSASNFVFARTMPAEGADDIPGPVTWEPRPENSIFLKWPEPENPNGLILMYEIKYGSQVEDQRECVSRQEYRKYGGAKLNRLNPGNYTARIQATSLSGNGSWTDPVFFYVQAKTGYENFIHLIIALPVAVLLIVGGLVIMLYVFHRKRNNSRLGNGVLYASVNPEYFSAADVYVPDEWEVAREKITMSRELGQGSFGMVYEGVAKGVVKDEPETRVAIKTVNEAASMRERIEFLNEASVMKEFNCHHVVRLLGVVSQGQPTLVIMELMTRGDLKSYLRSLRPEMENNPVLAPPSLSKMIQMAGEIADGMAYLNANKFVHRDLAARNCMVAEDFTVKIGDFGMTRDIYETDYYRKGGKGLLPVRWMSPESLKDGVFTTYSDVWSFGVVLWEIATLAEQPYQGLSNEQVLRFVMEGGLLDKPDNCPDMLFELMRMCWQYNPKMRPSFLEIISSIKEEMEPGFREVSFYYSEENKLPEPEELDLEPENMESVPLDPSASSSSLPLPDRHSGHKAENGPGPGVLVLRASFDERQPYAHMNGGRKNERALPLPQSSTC
Sequence of Serine/threonine-protein kinase PLK1 (Homo sapiens) (P53350 whole entry): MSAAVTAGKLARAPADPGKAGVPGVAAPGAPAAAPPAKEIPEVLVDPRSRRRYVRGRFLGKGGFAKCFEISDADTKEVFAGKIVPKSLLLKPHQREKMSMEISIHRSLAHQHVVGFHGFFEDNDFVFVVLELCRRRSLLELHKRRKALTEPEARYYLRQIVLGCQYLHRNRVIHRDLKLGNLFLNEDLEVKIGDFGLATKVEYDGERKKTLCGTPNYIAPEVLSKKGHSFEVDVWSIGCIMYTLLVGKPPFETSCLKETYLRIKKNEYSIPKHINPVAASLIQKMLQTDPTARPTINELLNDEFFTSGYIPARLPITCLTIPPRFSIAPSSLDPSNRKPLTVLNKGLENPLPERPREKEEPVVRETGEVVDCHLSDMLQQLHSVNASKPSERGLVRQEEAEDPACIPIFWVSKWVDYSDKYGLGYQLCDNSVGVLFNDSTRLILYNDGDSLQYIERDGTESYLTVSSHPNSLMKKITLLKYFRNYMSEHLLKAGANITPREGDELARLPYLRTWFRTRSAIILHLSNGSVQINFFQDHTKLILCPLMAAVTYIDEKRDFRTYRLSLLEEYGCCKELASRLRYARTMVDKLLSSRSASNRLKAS

As a reminder, the inhibition is the relative decrease from the control value, in per cent. Turning to `NS(=O)(=O)c1cccc(-c2ccc3c(NC(=O)C4CC4)n[nH]c3c2)c1`, the inhibition in [1] was 2.04%; in test [2], 0.99%; in test [3], -1.05%; in test [4], -4.5%; in test [5] it was -1.12%; in test [6], 2.99%. Besides, the inhibition is 5.11% in test [7]; -0.02% in test [8]; 2.28% in [9]; 1.2% in test [10]; 2.4% in [11]; -0.53% in test [12]. In addition, the inhibition in [13] is 1.86%; in [14], -0.13%; in test [15], 3.51%; in [16] it was 3.15%; in test [17], -0.25%; in test [18], -2.37%. Also, the inhibition in test [19] is -1.21%; in [20], -0.53%.
In the case of `COc1ccc(-c2coc3ncnc(N)c23)cc1`, the inhibition in test [1] was 6.24%; in [2] it was 3.82%; in test [3], 3.47%; in test [4], 10.9%; in [5] it was -3.79%; in [6], 0.69%. Moreover, the inhibition in [7] was -0.08%; in [8] it was 4.17%; in test [9] it was 2.83%; in test [10], 0.65%; in [11] it was 2.02%; in [12] it was 5.63%. Besides, the inhibition is 8.51% in test [13]; 1.64% in [14]; 2.38% in test [15]; 5.22% in [16]; 6.33% in test [17]; 1.82% in [18]. Moreover, the inhibition in test [19] stood at 1.27%; in [20], 1.41%.
Turning to `Fc1cccc(COc2ccc(Nc3ncnc4sc(-c5cccs5)cc34)cc2Cl)c1`, the inhibition worked out at 2.21% in [1]; 1.64% in [2]; 2.97% in [3]; 2.43% in [4]; 4.36% in [5]; 3.77% in test [6]. The inhibition in [7] was found to be 3.65%; in [8], 0.1%; in test [9], 11.2%; in [10], 1.11%; in [11] it was 5.19%; in [12], 1.68%. In addition, the inhibition in [13] was 3.8%; in test [14], 0.38%; in test [15], 0.6%; in test [16], 4.85%; in [17], 3.43%; in [18], -1.46%. Moreover, the inhibition in test [19] is -0.83%; in [20], 0.84%.
Regarding `Nc1ncnc2occ(-c3ccc(NC(=O)Nc4cc(C(F)(F)F)cc(C(F)(F)F)c4)cc3)c12`, the inhibition in test [1] was -1.98%; in test [2], 2.75%; in test [3], 1.86%; in [4] it was 1.59%; in test [5], 33.2%; in test [6], 9.31%. Also, the inhibition in test [7] stood at 56.5%; in test [8], 51.2%; in test [9], 95.3%; in test [10], 0.55%; in test [11], 10.3%; in test [12] it was 6.07%. The inhibition in test [13] was 27.1%; in test [14], 1.24%; in test [15], 7.12%; in test [16], -4.81%; in [17] it was 6.05%; in [18] it was 5.56%. Also, the inhibition in test [19] was 2.23%; in test [20], 1.65%.
On to `CCCN1CCC=C(c2ccc(Nc3nc(Nc4ccccc4C(N)=O)c4cc[nH]c4n3)c(C)c2)C1`, for which the inhibition in [1] was 7.97%; in test [2] it was 13.9%; in [3], 53.6%; in [4] it was 70.8%; in [5] it was 20.8%; in test [6], 9%. The inhibition in test [7] is 26.6%; in test [8], 27.4%; in test [9], 63.1%; in test [10] it was 4.83%; in test [11], 7.24%; in test [12], 7.82%. The inhibition came out at 16.3% in test [13]; 97.6% in test [14]; 99.2% in test [15]; 84% in [16]; 90.1% in test [17]; 23.2% in [18]. Moreover, the inhibition in test [19] is 70.8%; in test [20], 1.99%.
As for `Cc1cccc(-c2n[nH]cc2-c2ccc3ncccc3n2)n1`, the inhibition is 4.16% in test [1]; 0.53% in test [2]; 3.07% in [3]; 2.51% in test [4]; -2.35% in [5]; 4.9% in test [6]. The inhibition in [7] worked out at 39.4%; in test [8], 2.38%; in test [9], 2.47%; in [10] it was 0.64%; in test [11], 6.38%; in test [12], 0.57%. Also, the inhibition in [13] is 5.58%; in test [14], 1.27%; in test [15], -0.01%; in test [16], -0.03%; in test [17], 2.58%; in test [18] it was -0.57%. Moreover, the inhibition in test [19] is -0.38%; in test [20], 0.38%.
